# Test results: the supplement of paper PMC10849652
# Of roughly 8,800 targets only a part is listed; those with a hit were picked by preference. About 0.5% of all pairs of compound and target were hits. Unmarked numbers belong to inactive results.
# Compound: Cn1cc(CNCC2CCN(c3ncc(C(=O)NO)cn3)CC2)c2ccccc21 [quisinostat]
# Test: log2 fold change, soluble protein after heating vs DMSO (PISA); higher = thermal stabilisation; K562 lysate, 10 uM; active = over 0.2 and 3.5 SD of the protein, either way, in both replicates (recomputed)
# Outline: (§1)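 Quantification was by TMTpro 16plex LC-MS/MS with equalised channel sums, applied to the supernatant after 21,000xg for 90 min. Samples were crude K562 extract at 1 mg/mL protein in PBS pH 7.4 with 1 mM MgCl2, treated with 10 μM compound for 30 min, heated for 3 min across 48°C-58°C, pooled and brought to 0.5% NP-40 at 4°C. Values are log-two fold changes in thermal stability relative to solvent controls, from duplicates.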
# Sequence of UniProt O00161 (O00161 whole entry, looked up): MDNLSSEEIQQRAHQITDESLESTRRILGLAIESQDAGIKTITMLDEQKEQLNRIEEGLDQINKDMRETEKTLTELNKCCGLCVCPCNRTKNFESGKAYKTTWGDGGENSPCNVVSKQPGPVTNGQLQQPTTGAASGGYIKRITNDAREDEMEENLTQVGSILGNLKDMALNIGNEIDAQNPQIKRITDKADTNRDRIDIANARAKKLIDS
# Sequence of UniProt Q9BXP5 (Q9BXP5 whole entry, looked up): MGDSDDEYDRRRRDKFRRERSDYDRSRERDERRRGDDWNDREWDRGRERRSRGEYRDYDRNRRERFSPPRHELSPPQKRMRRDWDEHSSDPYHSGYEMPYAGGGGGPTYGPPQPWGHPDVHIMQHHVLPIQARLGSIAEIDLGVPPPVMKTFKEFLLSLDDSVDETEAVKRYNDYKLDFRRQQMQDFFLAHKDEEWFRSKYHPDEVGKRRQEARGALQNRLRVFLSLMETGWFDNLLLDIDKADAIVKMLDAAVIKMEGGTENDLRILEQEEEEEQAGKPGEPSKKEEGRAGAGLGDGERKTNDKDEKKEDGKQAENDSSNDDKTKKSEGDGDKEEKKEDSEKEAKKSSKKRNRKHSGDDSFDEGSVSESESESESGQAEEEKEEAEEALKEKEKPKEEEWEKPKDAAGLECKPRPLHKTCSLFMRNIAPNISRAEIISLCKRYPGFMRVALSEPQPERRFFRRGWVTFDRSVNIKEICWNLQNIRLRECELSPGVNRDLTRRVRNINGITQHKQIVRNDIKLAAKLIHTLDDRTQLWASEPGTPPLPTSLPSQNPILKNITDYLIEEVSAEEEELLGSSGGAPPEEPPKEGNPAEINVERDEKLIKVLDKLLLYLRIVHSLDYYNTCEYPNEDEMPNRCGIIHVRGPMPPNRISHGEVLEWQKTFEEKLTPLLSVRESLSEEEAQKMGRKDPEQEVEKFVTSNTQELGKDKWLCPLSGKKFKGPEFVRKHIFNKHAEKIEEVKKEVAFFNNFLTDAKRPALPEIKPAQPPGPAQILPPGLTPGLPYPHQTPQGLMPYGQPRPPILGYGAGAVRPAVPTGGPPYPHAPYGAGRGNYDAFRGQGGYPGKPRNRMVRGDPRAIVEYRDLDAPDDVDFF
# Sequence of UniProt P05455 (P05455 whole entry, looked up): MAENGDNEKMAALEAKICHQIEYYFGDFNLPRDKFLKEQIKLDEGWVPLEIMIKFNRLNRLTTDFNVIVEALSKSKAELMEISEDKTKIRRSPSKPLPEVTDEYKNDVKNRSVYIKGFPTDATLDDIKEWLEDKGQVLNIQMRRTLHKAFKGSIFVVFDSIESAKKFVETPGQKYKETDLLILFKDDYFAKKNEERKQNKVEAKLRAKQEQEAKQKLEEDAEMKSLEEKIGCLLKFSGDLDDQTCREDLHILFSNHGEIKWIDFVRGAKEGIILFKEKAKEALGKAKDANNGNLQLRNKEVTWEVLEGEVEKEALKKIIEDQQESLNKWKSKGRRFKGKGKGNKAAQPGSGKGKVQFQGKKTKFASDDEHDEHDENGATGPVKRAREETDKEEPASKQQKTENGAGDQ
# Sequence of UniProt O95347 (O95347 whole entry, looked up): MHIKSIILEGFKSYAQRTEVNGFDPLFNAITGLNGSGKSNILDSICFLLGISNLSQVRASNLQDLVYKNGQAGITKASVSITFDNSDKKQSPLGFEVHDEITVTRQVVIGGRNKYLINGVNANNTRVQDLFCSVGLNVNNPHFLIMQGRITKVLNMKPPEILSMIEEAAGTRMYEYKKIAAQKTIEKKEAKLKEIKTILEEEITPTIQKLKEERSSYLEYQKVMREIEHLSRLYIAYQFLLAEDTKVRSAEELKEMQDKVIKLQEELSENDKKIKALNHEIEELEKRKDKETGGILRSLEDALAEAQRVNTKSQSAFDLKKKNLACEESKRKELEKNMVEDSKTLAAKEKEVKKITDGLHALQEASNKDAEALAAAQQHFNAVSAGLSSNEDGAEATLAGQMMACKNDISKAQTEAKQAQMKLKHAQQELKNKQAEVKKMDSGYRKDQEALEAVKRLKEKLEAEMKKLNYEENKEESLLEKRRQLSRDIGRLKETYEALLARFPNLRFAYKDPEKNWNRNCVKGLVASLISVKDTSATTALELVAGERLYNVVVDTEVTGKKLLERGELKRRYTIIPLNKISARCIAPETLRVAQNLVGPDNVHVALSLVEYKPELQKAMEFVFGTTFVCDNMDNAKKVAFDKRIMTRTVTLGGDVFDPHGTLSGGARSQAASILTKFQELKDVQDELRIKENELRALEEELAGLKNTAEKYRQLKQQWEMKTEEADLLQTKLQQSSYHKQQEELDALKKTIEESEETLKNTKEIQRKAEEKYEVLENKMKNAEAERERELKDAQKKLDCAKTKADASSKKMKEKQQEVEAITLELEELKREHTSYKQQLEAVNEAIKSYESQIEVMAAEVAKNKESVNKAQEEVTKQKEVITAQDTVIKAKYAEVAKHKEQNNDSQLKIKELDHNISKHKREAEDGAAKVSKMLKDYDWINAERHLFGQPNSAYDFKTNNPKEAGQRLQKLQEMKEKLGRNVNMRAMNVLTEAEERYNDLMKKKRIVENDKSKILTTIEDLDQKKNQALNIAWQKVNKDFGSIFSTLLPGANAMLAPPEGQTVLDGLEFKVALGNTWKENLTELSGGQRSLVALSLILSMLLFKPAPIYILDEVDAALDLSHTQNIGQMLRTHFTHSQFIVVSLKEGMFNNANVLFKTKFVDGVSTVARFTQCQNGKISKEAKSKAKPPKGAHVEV
# Sequence of UniProt Q96SB8 (Q96SB8 whole entry, looked up): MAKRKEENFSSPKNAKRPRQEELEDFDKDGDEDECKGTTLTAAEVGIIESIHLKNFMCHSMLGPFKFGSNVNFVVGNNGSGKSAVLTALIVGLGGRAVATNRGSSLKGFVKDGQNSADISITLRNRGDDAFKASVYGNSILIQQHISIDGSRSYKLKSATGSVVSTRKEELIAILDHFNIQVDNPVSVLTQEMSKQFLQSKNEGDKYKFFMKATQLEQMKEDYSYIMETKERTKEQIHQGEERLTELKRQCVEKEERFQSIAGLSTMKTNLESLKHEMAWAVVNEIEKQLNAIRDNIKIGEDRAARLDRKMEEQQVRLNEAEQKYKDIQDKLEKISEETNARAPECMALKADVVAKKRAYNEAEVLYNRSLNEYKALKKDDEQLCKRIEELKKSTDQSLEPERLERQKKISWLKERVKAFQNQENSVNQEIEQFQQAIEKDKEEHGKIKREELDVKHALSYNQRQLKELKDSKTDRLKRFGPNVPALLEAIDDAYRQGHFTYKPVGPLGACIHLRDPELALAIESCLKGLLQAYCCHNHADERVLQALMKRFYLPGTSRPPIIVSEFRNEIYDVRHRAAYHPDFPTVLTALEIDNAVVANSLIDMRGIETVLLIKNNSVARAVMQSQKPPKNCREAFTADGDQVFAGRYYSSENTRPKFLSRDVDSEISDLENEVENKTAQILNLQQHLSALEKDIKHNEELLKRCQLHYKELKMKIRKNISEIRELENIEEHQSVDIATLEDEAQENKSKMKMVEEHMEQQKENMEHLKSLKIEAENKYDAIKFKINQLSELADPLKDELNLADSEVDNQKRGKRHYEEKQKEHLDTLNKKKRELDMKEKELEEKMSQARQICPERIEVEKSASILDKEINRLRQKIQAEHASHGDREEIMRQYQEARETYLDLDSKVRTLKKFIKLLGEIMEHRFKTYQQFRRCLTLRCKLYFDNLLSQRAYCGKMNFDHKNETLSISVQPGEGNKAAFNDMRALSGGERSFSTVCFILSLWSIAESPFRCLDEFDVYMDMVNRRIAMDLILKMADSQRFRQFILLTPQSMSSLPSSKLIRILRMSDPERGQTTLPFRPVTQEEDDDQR
# Sequence of UniProt P49281 (P49281 whole entry, looked up): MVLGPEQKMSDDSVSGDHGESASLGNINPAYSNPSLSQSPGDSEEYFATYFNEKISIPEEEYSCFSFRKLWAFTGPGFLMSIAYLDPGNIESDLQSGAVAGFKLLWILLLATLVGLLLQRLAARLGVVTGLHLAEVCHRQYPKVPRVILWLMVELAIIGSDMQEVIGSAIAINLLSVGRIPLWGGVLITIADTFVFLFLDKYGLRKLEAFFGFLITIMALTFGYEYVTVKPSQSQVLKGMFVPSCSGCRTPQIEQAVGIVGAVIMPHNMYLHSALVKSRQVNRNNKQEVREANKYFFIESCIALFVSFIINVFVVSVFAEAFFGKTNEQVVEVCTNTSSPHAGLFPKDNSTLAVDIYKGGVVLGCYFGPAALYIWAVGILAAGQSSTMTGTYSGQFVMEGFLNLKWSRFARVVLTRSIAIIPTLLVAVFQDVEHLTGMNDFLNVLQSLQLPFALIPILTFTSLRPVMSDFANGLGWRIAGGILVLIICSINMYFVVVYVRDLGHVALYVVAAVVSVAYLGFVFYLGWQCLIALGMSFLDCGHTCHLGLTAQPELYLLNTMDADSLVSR
# Sequence of UniProt Q14542 (Q14542 whole entry, looked up): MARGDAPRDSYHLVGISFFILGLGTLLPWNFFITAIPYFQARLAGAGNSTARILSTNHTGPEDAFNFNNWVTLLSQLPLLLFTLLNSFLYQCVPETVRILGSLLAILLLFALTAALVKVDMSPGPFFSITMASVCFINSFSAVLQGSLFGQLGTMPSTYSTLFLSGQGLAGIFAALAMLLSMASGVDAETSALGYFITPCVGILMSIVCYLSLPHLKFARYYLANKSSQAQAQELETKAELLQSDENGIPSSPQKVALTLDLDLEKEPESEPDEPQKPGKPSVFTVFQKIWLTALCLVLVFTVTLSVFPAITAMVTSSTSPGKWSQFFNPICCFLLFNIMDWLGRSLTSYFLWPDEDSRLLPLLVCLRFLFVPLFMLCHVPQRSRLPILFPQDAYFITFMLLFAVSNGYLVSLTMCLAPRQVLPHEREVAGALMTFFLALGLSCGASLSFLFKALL
# Sequence of UniProt O95926 (O95926 whole entry, looked up): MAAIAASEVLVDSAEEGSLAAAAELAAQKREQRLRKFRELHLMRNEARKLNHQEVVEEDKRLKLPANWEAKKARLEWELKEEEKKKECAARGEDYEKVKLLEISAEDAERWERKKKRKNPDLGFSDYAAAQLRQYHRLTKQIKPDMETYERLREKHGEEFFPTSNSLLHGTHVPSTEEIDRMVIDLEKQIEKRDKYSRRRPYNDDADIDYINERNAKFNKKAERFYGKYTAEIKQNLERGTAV
row,Target,log2 fold change
1,SSB (UniProt P05455),0.099
2,SMG7 (UniProt Q92540),0.062
3,SMG1 (UniProt Q96Q15),-0.05
4,SRRT (UniProt Q9BXP5),-0.058
5,SHC1 isoform 6 (UniProt P29353),0.022
6,SH3BGRL2 (UniProt Q9UJC5),-0.029
7,SP1 (UniProt P08047),0.055
8,SHCBP1 (UniProt Q8NEM2),-0.019
9,SH3BP5L (UniProt Q7L8J4),0.007
10,SYNRG (UniProt Q9UMZ2),0.021
11,STK26 (UniProt Q9P289),-0.035
12,SMC2 (UniProt O95347),-0.023
13,SLC11A2 isoform 3 (UniProt P49281),-0.112
14,SYF2 (UniProt O95926),-0.008
15,SMC6 (UniProt Q96SB8),-0.012
16,SLC29A2 (UniProt Q14542),-0.242
17,SNAP23 (UniProt O00161),0.035

# Compound: Cn1cncc1[C@@](N)(c1ccc(Cl)cc1)c1ccc2c(c1)c(-c1cccc(Cl)c1)cc(=O)n2C [tipifarnib]
# Test: as above
# Outline: as §1
row,Target,log2 fold change
1,SPNS1 (UniProt Q9H2V7),0.069
2,SRM (UniProt P19623),0.014
3,STOML2 (UniProt Q9UJZ1),0.005
4,SFN (UniProt P31947),0.052
5,SMC1B isoform 3 (UniProt Q8NDV3),0.008
6,STK24 (UniProt B4DR80),0.007
7,STAU1 (UniProt O95793),-0.009
8,SPATS2 (UniProt Q86XZ4),0.013
9,SMC4 (UniProt Q9NTJ3),-0.003
10,STK38 (UniProt Q15208),-0.029
11,SMG6 (UniProt Q86US8),-0.065
12,SMARCA4 (UniProt P51532),-0.018
13,SSBP3 (UniProt Q9BWW4),0.028
14,STAT2 (UniProt P52630),-0.024
15,STUB1 (UniProt Q9UNE7),-0.011
16,SHKBP1 (UniProt Q8TBC3),0.088
17,SSB (UniProt P05455),0.022

row,Target,log2 fold change
1,SMG7 (UniProt Q92540),-0.072
2,SMG1 (UniProt Q96Q15),-0.028
3,SRRT (UniProt Q9BXP5),0.013
4,SHC1 isoform 6 (UniProt P29353),0.006
5,SH3BGRL2 (UniProt Q9UJC5),0.013
6,SP1 (UniProt P08047),-0.031
7,SHCBP1 (UniProt Q8NEM2),-0.035
8,SH3BP5L (UniProt Q7L8J4),-0.01
9,SYNRG (UniProt Q9UMZ2),-0.025
10,STK26 (UniProt Q9P289),-0.013
11,SMC2 (UniProt O95347),0.024
12,SLC11A2 isoform 3 (UniProt P49281),-0.089
13,SYF2 (UniProt O95926),0.046
14,SMC6 (UniProt Q96SB8),-0.06
15,SLC29A2 (UniProt Q14542),0.048
16,SNAP23 (UniProt O00161),0.036
